LmPK inhibitor: qHTS Assay for Inhibitors of Leishmania Mexicana Pyruvate Kinase (LmPK). Q27686. purified LmPK, Kinase-Glo ATP luminescence, 1 h. Potency, µM (highest dose often 57.5 µM), inactives show top-dose activity change, negative = inhibition, hits mostly inhibitors. hit rate 0.37% among 290,000. AID 1721, 2009; further: potency means the concentration at half of the fitted maximal effect; on the % scale 0 is the no-effect control and ±100 the full control effect
Target sequence (Q27686 whole entry, looked up): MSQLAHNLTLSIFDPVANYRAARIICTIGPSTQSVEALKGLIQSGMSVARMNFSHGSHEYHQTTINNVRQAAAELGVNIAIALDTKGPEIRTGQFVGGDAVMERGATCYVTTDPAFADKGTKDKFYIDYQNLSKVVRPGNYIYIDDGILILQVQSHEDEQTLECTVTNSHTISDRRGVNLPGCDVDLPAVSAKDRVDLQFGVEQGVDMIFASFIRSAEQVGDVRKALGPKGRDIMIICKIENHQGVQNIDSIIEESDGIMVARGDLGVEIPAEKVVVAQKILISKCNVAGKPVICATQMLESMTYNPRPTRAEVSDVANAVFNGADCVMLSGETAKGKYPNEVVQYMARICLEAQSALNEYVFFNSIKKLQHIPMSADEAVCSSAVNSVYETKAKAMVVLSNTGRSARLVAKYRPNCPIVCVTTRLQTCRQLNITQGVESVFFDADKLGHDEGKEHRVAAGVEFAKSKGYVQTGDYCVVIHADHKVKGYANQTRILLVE
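Purified LmPK (0.1 nM) converted ADP (0.1 mM) to ATP with PEP (0.5 mM) in imidazole buffer pH 7.2 with KCl and MgCl2, 1 h at room temperature. ATP was read by Kinase-Glo luminescence; data normalized to uninhibited and no-enzyme controls.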
Pf growth 48h: Primary qHTS for delayed death inhibitors of the malarial parasite plastid, 48 hour incubation | P. falciparum luciferase growth in erythrocytes, 48 h | AID 504832, 2011 | Potency, µM (titrated, usually from 28.7 µM), for the others: at the top dose activity change, negative = inhibition, actives largely listed as inhibitors | hit rate 5.9% among 310,000; further: potency means the concentration at half of the fitted maximal effect; on the % scale 0 is the no-effect control and ±100 the full control effect
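Luciferase-expressing P. falciparum in infected erythrocytes (2% hematocrit, 0.1% parasitemia final) in RPMI 1640/0.5% Albumax were exposed to compound for 48 hours at 37 C, 5% CO2; growth read as luminescence.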
Shiga inhibitor: A qHTS for Small Molecule Inhibitors of Shiga Toxin | inhibition, % at 38.7 µM | Vero cells, Shiga toxin protein synthesis inhibition reporter | hit rate 9.2% among 290,000; in the data active means inhibition mostly above about 28%, no sharp cut-off; inactive means mostly below about 43%; further: 0% is about no effect
Cycloheximide cs: Cycloheximide Counterscreen for Small Molecule Inhibitors of Shiga Toxin; cell reporter, cycloheximide protein synthesis inhibition counterscreen; max response, %; hit rate 12% among 300,000; AID 2314, 2010; in the data active means max response mostly above about 13%, no sharp cut-off; inactive means mostly below about 14%; further: read at 38.3 µM for the half of the compounds with a filed dose; 0% is about no effect
Pf growth 96h: Primary qHTS for delayed death inhibitors of the malarial parasite plastid, 96 hour incubation | P. falciparum luciferase reporter growth, 96 h | Potency, µM (titrated, usually from 28.7 µM), without a hit: at the highest dose activity change, negative = inhibition, hits mostly inhibitors | hit rate 6.9% among 320,000 | AID 504834, 2011; further: potency means the concentration at half of the fitted maximal effect; on the % scale 0 is the no-effect control and ±100 the full control effect
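Erythrocytes infected with luciferase-expressing P. falciparum were dispensed at 2% hematocrit and 0.05% parasitemia (final), then incubated with compounds 96 hours at 37 C in 5% CO2. Luminescence after detection reagent addition reported growth.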
Starred values were filed as active, the others as inactive; ? = inconclusive; . = no result shown; + = active, no number. An excerpt weighted towards active compounds, which were near 22% of everything screened. Unless noted, the call rests on the fitted dose curve; in most records, active means well fitted inhibition curve with a large enough effect; inconclusive means small, poorly fitted or top-dose-only effect, or another doubt; inactive means no such curve, though single readings can be large or run the other way.

SMILES | LmPK inhibitor | Pf growth 48h | Shiga inhibitor | Cycloheximide cs | Pf growth 96h
CC(=O)c1cccc(NC(=S)Nc2cccc3ccccc23)c1 | -1% | 0% | 83* | 44* | 7%
CN(C(=O)COc1cc(=O)n(C)c2ccccc12)c1ccc(Br)cc1 | -4% | ? | -5 | 5 | 10µM*
CN(CC(=O)Nc1ccccc1Br)C(=O)c1ccccc1-c1nc2ccccc2s1 | -1% | -12% | 9 | 4 | -6%
Cc1ccccc1C(=O)NC1CCN(CC(=O)NCc2ccccc2)CC1 | 5% | -13% | -2 | -4 | 1%
COc1ccccc1N1CCN(S(=O)(=O)CCNC(=O)CC2CCCCC2)CC1 | . | -2% | . | . | 4%
CC(C)c1cc(CNC(=O)C2CCC(=O)N(CCc3ccc(Cl)cc3)C2)on1 (configuration not stated) | 4% | ? | 27 | 9 | 33%
OC[C@H]1NC[C@H](O)[C@@H](O)[C@@H]1O | . | . | 4 | -2 | .
CCc1ccc(NC(=O)c2cc(C(C)C)on2)cc1 | -8% | 222% | 65* | 36* | -5%
Cn1c(-c2cccc(Br)c2)cnc1NCc1ccccc1O | 2% | ? | 2 | 3 | 5.2µM*
CCc1c(C)sc(NC(=O)CN2CCN(C(=O)c3ccco3)CC2)c1C(=O)OC | -2% | ? | 37 | 16* | 19%
CSc1nnc(-c2ccc(S(=O)(=O)N3CCCCC3)cc2)o1 | -1% | -9% | -5 | 11 | -10%
CC1CCN(C(=O)COC(=O)Cc2ccc(Br)cc2)CC1 | -3% | 11% | -4 | 35* | 30%
COc1cc2cc(CCCOC(=O)c3ccc(C#N)cc3)oc(=O)c2cc1OC | . | 3% | . | . | -1%
COc1ccc(CNCc2cc(Cl)ccc2O)cc1 | . | 9.3µM* | . | . | 13µM*
Cc1cc(C=C2C(=O)c3ccccc3C2=O)c(C)n1-c1cccc(C(=O)O)c1 | 12% | ? | 104* | 43* | -1%
CCOc1cc(C)nc(NCc2ccccc2)n1 | 1% | . | -8 | -5 | ?
COc1ccc(S(=O)(=O)N2CCc3cc4c(cc3C2C)OCCCO4)cc1 (configuration not stated) | -13% | ? | -1 | -5 | ?
CSCCCc1cn([C@@H](CO)C(=O)NCCCCCCCCCCC(=O)N2CCNCC2)nn1 | . | 15µM* | . | . | -77%
Cc1cccc(OCCC(=O)Nc2ccc(Cl)cc2F)c1 | -2% | 11% | . | 1 | -86%
O=C(Nc1cccnc1)c1cc(-c2ccc(F)cc2)on1 | -11% | 414% | 92* | 53* | ?
N#Cc1c(NC(=S)NC(=O)C2CCCC2)sc2c1CCCCC2 | 3% | -7% | 27* | 23* | -27%
CCN(CC(=O)Nc1ccc2c(c1)OCCO2)C(=O)/C=C/c1cccc(Br)c1 | . | 34% | . | . | 69%
Fc1ccc(NCc2ccccc2F)cc1Cl | -1% | 37% | 38 | 13 | 68%
CCc1nnc(NC(=O)C2Cc3ccccc3CN2S(=O)(=O)c2ccc(C)cc2)s1 (configuration not stated) | 2% | -19% | 59* | 37* | ?
Cc1ccc(NC(=O)NNC(=O)c2snnc2C)cc1 | -5% | 35% | -8 | 11 | 21%
Cc1ccsc1C(=O)Nc1nccs1 | ? | 58% | 60* | 16* | 35%
COc1cccc(CNc2nnnn2C)c1OC | 6% | 9% | -3 | -2 | 79%

From PubChem
